According to PubChem BioAssay (NCI):
This is part of a sample that, as a whole, favours compounds with a hit. Of some 83,000 tested, about 20% had one in any assay.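 Plates (96-well) were seeded with cells, treated with compound at one concentration, and incubated for 48 hours before percent growth was determined.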 Values without a mark were called inactive. Active and inactive are the calls of the source. Rule for the calls: active = growth percent below 10; inactive = the rest.

Assays:
Test in all cases: NCI-60 one-dose screen, 48 h (100 = growth as untreated, 0 = no growth, -100 = all killed)
Conditions in all cases: 10 µM unless noted
T-47D breast = test system: T-47D breast
BT-549 breast = test system: BT-549 breast
MDA-MB-435 melanoma = test system: MDA-MB-435 melanoma
SW-620 colon = test system: SW-620 colon
MCF7 breast = test system: MCF7 breast
HCT-116 colon = test system: HCT-116 colon
HCC-2998 colon = test system: HCC-2998 colon
KM12 colon = test system: KM12 colon

SMILES	growth (T-47D breast)	growth (BT-549 breast)	growth (MDA-MB-435 melanoma)	growth (SW-620 colon)	growth (MCF7 breast)	growth (HCT-116 colon)	growth (HCC-2998 colon)	growth (KM12 colon)
CC1(C)C(=NO)C(C)(C)C1=NO	121%	116%	92.2%	100%	106%	103%	98%	118%
C1=C[C@H]2O[C@@H]1c1ccc3[nH]ccc3c12	110%	108%	0.425% (active)	73.4%	96.1%	97.9%	86.7%	79.5%
COc1cc2c(c(OC)c1OC)-c1cc(I)c(O)cc1[C@@H](NC(C)=O)CC2	69.5%	3.61% (active)	6.18% (active)	31.4%	12.5%	11.9%	20.8%	15.1%
O=C(C[n+]1ccn(CC(OCc2ccc(Cl)cc2Cl)c2ccc(Cl)cc2Cl)c1)c1ccc(F)cc1 (centres undefined)	-71.6% (active)	-94.9% (active)	-92.5% (active)	-89.9% (active)	-84% (active)	-97.1% (active)	-94.6% (active)	-89.1% (active)
Fc1cc2[nH]ncc2c2c3c(c(-c4cn[nH]c4)nc12)CCCC3	-19.3% (active)	-17.3% (active)	5.22% (active)	5.91% (active)	3.02% (active)	5.6% (active)	16.5%	5.18% (active)
COc1ccc2c3ccnc(C(F)(F)F)c3n(CCCCN)c2c1	52.1%	52.4%	45.9%	38.5%	35.5%	16.5%	95.7%	54.8%
Cc1nc(Cl)cc(N(c2cc(Cl)nc(C)n2)c2ncc(C(=O)Nc3c(C)cccc3Cl)s2)n1	23.5%	93.3%	71.8%	96.6%	53.3%	19.1%	80.7%	79.7%
Cc1nc(-c2ccccc2)sc1CC#N	103%	113%	105%	103%	102%	108%	109%	107%
C=C(C)[C@@H]1CC[C@]2(C(=O)O)CC[C@]3(C)[C@H](CC[C@@H]4[C@@]5(C)C/C(=C/c6ccco6)C(=O)C(C)(C)[C@@H]5CC[C@]43C)[C@@H]12	-8.1% [100 µM] (active)	-67.8% [100 µM] (active)	-75.9% [100 µM] (active)	-34.7% [100 µM] (active)	-53.2% [100 µM] (active)	-74.7% [100 µM] (active)	-78.1% [100 µM] (active)	-96.3% [100 µM] (active)
O=c1cc(-c2ccccc2)oc2cc(OCc3cn(Cc4ccc(F)cc4)nn3)cc(O)c12	44.2% [100 µM]	16.3% [100 µM]	98.2% [100 µM]	102% [100 µM]	65.7% [100 µM]	48.5% [100 µM]	100% [100 µM]	99.4% [100 µM]
C=C(C)[C@@H]1CC[C@]2(C)[C@H](CC[C@@H]3[C@@H]([C@@](C)(O)CCC=C(C)C)CC[C@]32C)[C@@]1(C)CCC(=O)N1CCN(C)CC1	-42.9% [100 µM] (active)	-84% [100 µM] (active)	-82.6% [100 µM] (active)	-75% [100 µM] (active)	-65.9% [100 µM] (active)	-85.7% [100 µM] (active)	-91.9% [100 µM] (active)	-83% [100 µM] (active)
NC(=O)c1c(NC(=O)COC(=O)Cc2ccccc2F)sc2c1CCC2	88.8%	106%	105%	97.4%	88.8%	114%	114%	105%
Cc1ccc(NC(=S)/N=c2/n(-c3ccccc3)nc3n2CCN3C2=NCCN2)cc1	92.2%	-6.96% (active)	105%	97%	94.6%	48.6%	102%	109%
C#C[C@]1(O)CC[C@H]2[C@@H]3CC=C4c5nc(N)sc5CC[C@]4(C)[C@H]3CC[C@@]21C	58.2%	0.196% (active)	15.5%	74.6%	75.2%	33.8%	80.8%	44.7%
CC1(C)CC[C@]23CC[C@]4(C)[C@H](CC[C@@H]5[C@@]6(C)C/C(=C/c7ccncc7)C(=O)C(C)(C)[C@@H]6CC[C@]54C)[C@H]2[C@H]1OC3=O	62.6% [100 µM]	52.4% [100 µM]	78.7% [100 µM]	80.8% [100 µM]	70.1% [100 µM]	47.9% [100 µM]	78.2% [100 µM]	81.3% [100 µM]
Cc1cnc(N)nc1OCC(C)(C)CNC(=O)c1cccc(-c2ccc(S(=O)(=O)Nc3ccc4c(c3)N(C(=O)C3CC3)CCC4)cc2)c1	20%	78%	50.4%	73.9%	43.6%	61.3%	72.6%	61.8%
Nc1cccc2c1C(=O)c1cccc(NC(=O)c3ccccc3)c1C2=O	45.6%	24.9%	-56.4% (active)	7.88% (active)	13.7%	19.9%	-10.5% (active)	32.5%
CC(C)(C)OC(=O)N1C=C/C(=C\Cn2cc(-c3ccccc3)nn2)CC1	41.1%	58.1%	85.2%	93.8%	65.5%	74.1%	88.4%	88.9%
N=C(N)c1ccc(-c2ccc(-c3ccc(-c4cccs4)s3)s2)cc1F	87.7%	99.3%	94.1%	91.5%	64.9%	83.6%	69%	100%
N#C/C(=C(/O)CCCO)c1nc2ccccc2c(=O)[nH]1	101%	109%	168%	108%	86.6%	98.9%	73.5%	100%
CNc1cc(C(=O)O)nc(NC)n1	102%	88.7%	95.6%	98.1%	99.4%		94.7%	102%
CCCCNC(=O)NS(=O)(=O)Cc1ccccc1	113%	104%	116%	108%	96.6%	112%	110%	109%
NC1=NC(=O)NC1(c1ccccc1)c1ccccc1	80.3%	131%	104%	99.2%	99.8%	99.9%		103%
Cn1cc(-c2nnc(-c3cn(C)c4ncc(Br)cc34)o2)c2ccccc21	62%	95.2%	27.4%	83.6%	44.7%	98%	95.9%	56.3%
Cc1cc(SC#N)ncn1	104%	126%	107%	106%	93.3%	99.5%		104%
Cc1ccc(-c2cn(C/C=C3\C=CN(S(=O)(=O)c4ccccc4)CC3)nn2)cc1	78.3%	96.1%	101%	102%	90.3%	98%	109%	101%
O=C(NNc1ccc(-c2ccccc2)nn1)c1ccccc1	98.8%	94.6%	101%	103%	92%	91.3%	106%	102%
C=C(C)[C@@H]1CC[C@]2(COCCCN)CC[C@]3(C)[C@H](CC[C@@H]4[C@@](C)(CCCNCCCN)[C@H](C(=C)C)CC[C@]43C)[C@@H]12	-60.6% [100 µM] (active)	-43.2% [100 µM] (active)	-68.5% [100 µM] (active)	-67% [100 µM] (active)	-47.9% [100 µM] (active)		-55% [100 µM] (active)	-62.5% [100 µM] (active)
O=C(N=c1n(-c2ccccc2)nc2n1CCN2C1=NCCN1)c1ccc(Cl)cc1	83.9%	101%	42.1%	79.5%	86.4%		73%	99.3%
CC1=C/C(=C(\c2cc(C)c(O)c(C(=O)O)c2)c2c(Cl)cccc2Cl)C=C(C(=O)O)C1=O	98.3%	99.3%	108%	110%	92.7%		110%	103%
